Inconclusive results are not listed. Active and inactive are the calls of the source. Calls come from the whole dose curve; as a rule, active = well fitted curve in the direction sought with a large enough effect; inconclusive = small, poorly fitted or top-dose-only effect, or another doubt; inactive = no such curve, though single readings can be large; an effect the other way counts as inactive or inconclusive.
Assays:
[1] = biological target: Aldehyde dehydrogenase, mitochondrial (Homo sapiens) (UniProt P05091); assay: qHTS for Inhibitors of the Aldehyde Dehydrogenase Family (ALDH2) Primary screen (AID 2061308); note: nearly all actives have a fitted effect of over 55% in size; note: potency is the fitted concentration of half-maximal effect
[2] = biological target: Retinaldehyde dehydrogenase 3 (Homo sapiens) (UniProt P47895); assay: qHTS for Inhibitors of the Aldehyde Dehydrogenase Family (ALDH1A3) Primary screen (AID 2061315);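 note: plate controls were DMSO vehicle for no effect and reference inhibitor for full effect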
[3] = BET inhibitor-based combinations targeting novel dependencies in MECOM-rearranged (r) AML: SET-2 cell line (AID 2202231); details: SET-2 AML cells viability, CellTiter-Glo luminescence, 48 h; viability: stronger effect = lower value, concentration not given here; note: nearly all actives have a fitted effect of over 35% in size; note: potency is the fitted concentration of half-maximal effect;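 for viability: plate controls were DMSO treated cells for no effect and wells without cells for full effect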
How it was run: (§1)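 Here, 11-point titrations of each agent were applied to 500 seeded cells and incubated 48 hr; CellTiter-Glo signal, scaled against DMSO and empty wells, was integrated as AUC, then Z-scored within the individual line.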

[4] = BET inhibitor-based combinations targeting novel dependencies in MECOM-rearranged (r) AML: OCI-AML3 cell line (AID 2202232); details: Potency: OCI-AML3 viability; note: nearly all actives have a fitted effect of over 35% in size; note: potency is the fitted concentration of half-maximal effect
How it was run: as §1

[5] = BET inhibitor-based combinations targeting novel dependencies in MECOM-rearranged (r) AML: MV-4-11 cell line (AID 2202233); note: nearly all actives have a fitted effect of over 45% in size; note: potency is the fitted concentration of half-maximal effect
How it was run: (§2)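 Normalized to DMSO and empty-well controls, the luminescence data from CellTiter-Glo after 48 hr drug exposure were fitted across 11 concentrations. Reported metrics are area under the dose-response curve and its Z-transformed form.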

[6] = BET inhibitor-based combinations targeting novel dependencies in MECOM-rearranged (r) AML: HNT-34 cell line (AID 2202234); note: nearly all actives have a fitted effect of over 35% in size; note: potency is the fitted concentration of half-maximal effect
How it was run: as §2

[7] = BET inhibitor-based combinations targeting novel dependencies in MECOM-rearranged (r) AML: AML-191 cell line (AID 2202236; note: nearly all actives have a fitted effect of over 35% in size; note: potency is the fitted concentration of half-maximal effect)
How it was run: as §1

[8] = BET inhibitor-based combinations targeting novel dependencies in MECOM-rearranged (r) AML: AML-194 cell line (AID 2202237; note: nearly all actives have a fitted effect of over 40% in size; note: potency is the fitted concentration of half-maximal effect)
How it was run: as §1

[9] = BET inhibitor-based combinations targeting novel dependencies in MECOM-rearranged (r) AML: UCSD-AML1 cell line (AID 2202235); note: nearly all actives have a fitted effect of over 40% in size; note: potency is the fitted concentration of half-maximal effect
How it was run: as §2

[10] = biological target: Aldehyde dehydrogenase 1A1 (Homo sapiens) (UniProt P00352); assay: qHTS for Inhibitors of the Aldehyde Dehydrogenase Family (ALDH1A1) Confirmatory screens (AID 2061316); note: potency is the fitted concentration of half-maximal effect; nearly all actives have a fitted effect of over 65% in size

C[C@@H]1COCCN1c1cc(C2(S(C)(=N)=O)CC2)nc(-c2ccnc3[nH]ccc23)n1 (some centres undefined)
inactive: Potency [1] | Potency [2]
active: Potency [3] 2.63 µM | Potency [4] 1.86 µM | Potency [5] 2.35 µM | Potency [6] 4.68 µM | Potency [7] 2.63 µM | Potency [8] 5.25 µM

COCCNCCCn1c(C(=O)CF)c(-c2ccc(C)cc2)c2c(N)ncnc21
inactive: Potency [1] | Potency [2] | viability [3] 101% | Potency [9]
active: Potency [4] 0.059 µM | Potency [5] 3.32 µM

COc1ccccc1-c1cccc(-c2c(O)c3cc(C#N)c(Cl)cc3[nH]c2=O)c1
inactive: Potency [1] | Potency [2] | viability [3] 99.8% | Potency [4] | Potency [5] | Potency [6] | Potency [9] | Potency [7]

Fc1ccc(NC(=S)Nc2nnc(-c3ccncc3)s2)cc1C(F)(F)F
active: Potency [10] 5.04 µM
inactive: Potency [1] | Potency [2]

COc1cc(Nc2ncc(F)c(Nc3ccc4c(n3)N(COP(=O)(O)O)C(=O)C(C)(C)O4)n2)cc(OC)c1OC
active: Potency [3] 13.2 µM | Potency [5] 0.833 µM | Potency [6] 2.09 µM | Potency [9] 2.63 µM
inactive: Potency [1] | Potency [2] | Potency [4]

COc1cc(Oc2ccnc3cc(OC)c(OC)cc23)ccc1NC(=O)NC(C)c1nccs1 (centres undefined)
inactive: Potency [1] | Potency [2] | Potency [9]
active: Potency [3] 10.5 µM | Potency [4] 10.5 µM | Potency [5] 11.8 µM | Potency [6] 13.2 µM | Potency [8] 13.2 µM

CCCCNc1ncc2c(-c3ccc(F)cc3)nn(CC3CCC(N)CC3)c2n1 (centres undefined)
inactive: Potency [1] | Potency [2]
active: Potency [3] 14.4 µM | Potency [4] 9.1 µM | Potency [5] 0.129 µM | Potency [6] 4.56 µM | Potency [9] 6.45 µM | Potency [7] 5.74 µM | Potency [8] 5.74 µM

CO[C@H]1C[C@@H]2CC[C@@H](C)[C@@](O)(O2)C(=O)C(=O)N2CCCC[C@H]2C(=O)O[C@H]([C@H](C)C[C@@H]2CC[C@@H](OC(=O)C(C)(CO)CO)[C@H](OC)C2)CC(=O)[C@H](C)/C=C(\C)[C@@H](O)[C@@H](OC)C(=O)[C@H](C)C[C@H](C)/C=C/C=C/C=C/1C
active: Potency [3] 0.091 µM
inactive: Potency [1] | Potency [2]

O=C1Nc2nc(-c3c(O)cccc3OCC3CC3)cc([C@@H]3CCCNC3)c2CO1
inactive: Potency [1] | Potency [2]
active: Potency [3] 20.9 µM | Potency [4] 16.6 µM | Potency [5] 5.9 µM | Potency [6] 18.6 µM | Potency [7] 18.6 µM | Potency [8] 18.6 µM

COCCNCc1ccc(-c2cc3nccc(Oc4ccc(NC(=S)NC(=O)Cc5ccc(F)cc5)cc4F)c3s2)nc1
active: Potency [3] 4.68 µM | Potency [4] 2.63 µM | Potency [5] 0.132 µM | Potency [8] 2.63 µM
inactive: Potency [1] | Potency [2]

Cn1cc(-c2cnc3ccc4ccc(CS(=O)(=O)NCc5ccccn5)cc4c(=O)c3c2)cn1
inactive: Potency [1] | Potency [2] | Potency [4] | Potency [9]
active: Potency [3] 16.6 µM | Potency [6] 23.5 µM | Potency [7] 23.5 µM

COc1cccc(Nc2ncnn3ccc(CN4CC[C@@H](N)[C@H](O)C4)c23)c1
inactive: Potency [1] | Potency [2] | viability [3] 90.8%
active: Potency [4] 14.8 µM | Potency [5] 0.296 µM | Potency [6] 1.32 µM | Potency [9] 4.17 µM | Potency [7] 4.68 µM

C=CC(=O)Nc1ccc2ncnc(Nc3ccc(OCc4cccc(F)c4)c(Cl)c3)c2c1
active: Potency [3] 10.5 µM | Potency [4] 5.9 µM | Potency [5] 6.61 µM | Potency [6] 6.61 µM | Potency [9] 7.42 µM | Potency [7] 7.42 µM | Potency [8] 8.33 µM
inactive: Potency [1] | Potency [2]

Cc1c(F)ccc(C(=O)Nc2cc([N+](=O)[O-])ccc2N2CCN(C)CC2)c1Cl
inactive: Potency [1] | Potency [2] | viability [3] 110% | Potency [4] | Potency [6] | Potency [8]
active: Potency [5] 3.32 µM

Cc1nc(-c2cn3c(n2)-c2ccc(-c4cnn(C(C)(C)C(N)=O)c4)cc2OCC3)n(C(C)C)n1
inactive: Potency [1] | Potency [2]
active: Potency [3] 23.5 µM | Potency [4] 0.742 µM | Potency [5] 5.25 µM | Potency [6] 16.6 µM | Potency [9] 0.209 µM

C=CC(=O)N1CCC(Oc2cc3c(Nc4ccc(Cl)c(Cl)c4F)ncnc3cc2OC)CC1
active: Potency [3] 20.9 µM | Potency [4] 13.2 µM | Potency [5] 10.5 µM | Potency [6] 16.6 µM
inactive: Potency [1] | Potency [2]

O=C1Nc2cc(Cl)ccc2Nc2cscc21
active: Potency [1] 14.1 µM | Potency [10] 7.12 µM
inactive: Potency [2]

Cc1cc(CN2CCN(c3c(Br)cnc4nc(-c5ccc(N6CCN(C)CC6)cc5)[nH]c34)CC2)no1
active: Potency [3] 9.34 µM | Potency [4] 8.33 µM | Potency [6] 1.48 µM | Potency [9] 2.63 µM | Potency [7] 5.25 µM | Potency [8] 4.17 µM
inactive: Potency [1] | Potency [2]

COc1cc2ncnc(Nc3cccc(Cl)c3F)c2cc1OC(=O)N1CCN(C)C[C@H]1C
active: Potency [4] 13.2 µM | Potency [6] 16.6 µM
inactive: Potency [1] | Potency [2] | viability [3] 103% | Potency [9] | Potency [7] | Potency [8]

— PubChem BioAssay (NCATS)
